Test results: PubChem BioAssay (EPA / NIEHS)
Where “and” joins values, the source holds several entries; their conditions need not be identical. Equal entries are not always repeated. More than one record can exist for a structure, and the calls need not agree. Calls of active or inactive are those of the source. How the source made its calls: active means hit-call score of the fitted dose curve at least 0.9, where 1 is the maximum; inactive means score below 0.9.

Read-out: Human Leukocyte Antigen - DR isotype (HLADR), HLA-DRA (gene 3122)
Assay: BSK_3C_HLADR: BioMAP Diversity Plus: 3C Assay for Human Leukocyte Antigen - DR isotype (HLADR) Biomarker Activity (AID 2283019)
Conditions: primary human endothelial cells (HUVEC); actives raise or lower the signal
Procedure: BSK_3C is a cell-based, multiplexed-readout assay that uses umbilical vein endothelium, a human vascular primary cell, with measurements taken at 24 hours after chemical dosing in a 96-well plate.BSK_3C_HLADR is an assay component measured in the BSK_3C assay. It measures HLA-DR antibody related to regulation of gene expression using ELISA technology.Data from the assay component BSK_3C_HLADR was analyzed into 1 assay endpoint. This assay endpoint, BSK_3C_HLADR, was analyzed with bidirectional fitting relative to DMSO as the negative control and baseline of activity. Using a type of binding reporter, gain or loss-of-signal activity can be used to understand changes in the signaling as they relate to the gene HLA-DRA. Furthermore, this assay endpoint can be referred to as a primary readout, because this assay has produced multiple assay endpoints where this one serves a signaling function. To generalize the intended target to other relatable targets, this assay endpoint is annotated to the cell adhesion molecules intended target family, where the subfamily is MHC Class II.
The levels of cell surface (or secreted, indicated by the prefix "s") biomarker endpoints were measured by ELISA. Overt cytotoxicity to cells in confluent adherent cultures (all systems other than the BT system) was assessed by measuring total protein levels using sulforhodamine B (SRB) staining in parallel cultures at the time of biomarker measurements, indicated as SRB endpoints. For proliferation assays for adherent cell types, individual cell types are cultured at sub-confluence and relative cell numbers quantified by SRB staining at time points optimized for each system (48 h: 3C and CASM3C systems; 72 h: BT and HDF3CGF systems; 96 h: SAg system). SRB was performed by staining cells with 0.1% SRB after fixation with 10% TCA and reading wells at 560 nm.Viability and proliferation of PBMC (T cells) was quantified by Alamar Blue reduction for the SAg and BT systems. For PBMC viability (referred to as PBMC Cytotoxicity within the assay endpoint names), cells were plated (75,000/well in a 96-well plate) and then chemical samples added for 1 h before addition of activators, SEB and TSST-1 (20 ng/mL final concentration each). Cells were incubated for 90 h. Then, Alamar Blue (20 uL/well) (Invitrogen, Cat DAL1100) was added for 6 h, and the plates were read with a fluorescence microplate reader at 546/580 nm (excitation/emission). For PBMC proliferation, cells were plated and activated as above but incubated for only 16 h prior to addition of Alamar Blue. Plates were read after 6 h.

SMILES	AC50	outcome
O=C(O)C(F)(F)C(F)(F)C(F)(F)C(F)(F)C(F)(F)C(F)(F)C(F)(F)C(F)(F)C(F)(F)C(F)F	37.5 µM (active)	inactive
FC(F)(F)C(F)(F)C(F)(F)CI		inactive
FC(F)(F)C(F)(F)C(F)(F)C(F)(F)C(F)(F)C(F)(F)C(F)(F)I		inactive
FC(F)(F)C(F)(F)C(F)(F)C(F)(F)C(F)(F)CCI		inactive
FC(F)(F)C(F)(F)C(F)(F)C(F)(F)C(F)(F)C(F)(F)C(F)(F)C(F)(F)F		inactive
OCC(F)(F)C(F)(F)C(F)(F)C(F)(F)C(F)(F)C(F)(F)F		inactive
FC1CC(F)(F)C(F)(F)C1(F)F (stereo not given)		inactive
O=C(O)C(F)(F)C(F)(F)C(F)(F)C(F)(F)C(F)(F)C(F)(F)C(F)(F)C(F)(F)C(F)(F)C(F)(F)C(F)(F)C(F)(F)C(F)(F)F		inactive
CCO[Si](CCC(F)(F)C(F)(F)C(F)(F)C(F)(F)C(F)(F)C(F)(F)F)(OCC)OCC		inactive
O=C(Cl)C(F)(F)C(F)(F)C(F)(F)C(F)(F)C(F)(F)C(F)(F)C(F)(F)C(F)(F)F	49.4 µM (active) and 51.1 µM (active) and 52.5 µM (active)	
FC(F)(F)C(F)(F)C(F)(F)C(F)(F)C(F)(F)C(F)(F)C(F)(F)C(F)(F)CCS		inactive
O=C(O)C(F)(F)C(F)(F)F		inactive
Cc1ccc(S(=O)(=O)OCC(F)(F)C(F)(F)C(F)(F)C(F)(F)C(F)(F)C(F)F)cc1		inactive
C=C(C)C(=O)OCCC(F)(F)C(F)(F)C(F)(F)C(F)(F)C(F)(C(F)(F)F)C(F)(F)F		inactive
O=C(O)C(F)(F)C(F)(F)C(F)(F)C(F)(F)F		inactive
FC(F)(I)C(F)(F)C(F)(F)C(F)(F)I	50.2 µM (active) and 46.5 µM (active) and 59 µM (active)	
CCc1c(Br)c(Br)c(Br)c(Br)c1Br		inactive
CS(C)(=O)=O		inactive
O=S(=O)(OCCOC(F)(F)F)C(F)(F)F		inactive

SMILES	AC50	outcome
CCCCC(CC)COP(=O)(O)OCC(CC)CCCC (stereo not given)		inactive
OCC(F)(F)C(F)(F)C(F)(F)C(F)F		inactive
O=S(=O)(O)C(F)(F)C(F)(F)C(F)(F)C(F)(F)C(F)(F)C(F)(F)C(F)(F)F		inactive
CCCCNc1ccccc1		inactive
CCN(CC)c1ccc2c(C)cc(=O)oc2c1	31.3 µM (active)	
CC(C)(C)C(=O)CC(=O)C(F)(F)C(F)(F)C(F)(F)F	30 µM (active)	inactive
NC(=O)C(F)(F)C(F)(F)C(F)(F)C(F)(F)F		inactive
C=CC/C=C/C/C=C/C/C=C/C		inactive
O=C(CC(=O)C(F)(F)C(F)(F)F)C(F)(F)F		inactive
OCCCC(F)(F)C(F)(F)C(F)(F)F		inactive
CC(=O)Nc1ccc(N=Nc2cc(C)ccc2O)cc1	14.5 µM (active)	
O=C(O)C(F)(OC(F)(F)C(F)(OC(F)(F)C(F)(F)C(F)(F)F)C(F)(F)F)C(F)(F)F (stereo not given)		inactive
CO[Si](OC)(c1ccccc1)c1ccccc1	32.5 µM (active)	
CCCCCCCOC(=O)c1ccccc1C(=O)OCCCCCCC		inactive
C=CC(F)(F)C(F)(F)C(F)(F)C(F)(F)C(F)(F)C(F)(F)C(F)(F)C(F)(F)C=C		inactive
O=C(O)C(F)(F)C(F)(F)C(F)(F)C(F)(F)C(F)(F)C(F)(F)C(F)(F)C(F)(F)C(F)(F)C(F)(F)C(F)(F)C(F)(F)F		inactive
FC(F)(F)C(F)(F)C(F)(F)C(F)(F)C(F)(F)C(F)(F)C(F)(F)Br		inactive
N=C(N)C(F)(F)C(F)(F)C(F)(F)C(F)(F)C(F)(F)C(F)(F)C(F)(F)F	30 µM (active)	inactive
